Assay results taken from PubChem BioAssay (NCATS).
Records with an inconclusive call do not appear. Active and inactive are the calls of the source. Calls come from the whole dose curve; as a rule, active = well fitted curve in the direction sought with a large enough effect; inconclusive = small, poorly fitted or top-dose-only effect, or another doubt; inactive = no such curve, though single readings can be large; an effect the other way counts as inactive or inconclusive.

Experiments:
[1] = system: Zika virus NS2B-NS3 protease (linked construct); test: Primary screen NINDS Rhodamine qHTS for Zika virus inhibitors (AID 1347160); note: potency is the fitted concentration of half-maximal effect; nearly all actives have a fitted effect of over 55% in size
Outline: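 Rhodamine110-peptide cleavage (1.5 µM substrate) by 25 nM linked NS2B-NS3 enzyme at pH 8.0 (Tris, Tween 20), after 15 min RT preincubation with compounds; 15-min fluorescence change normalized to controls and Hill-fitted.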

[2] = OV-KATE Cancer Cell Toxicity qHTS against the NCATS CANVASS Library (AID 1347345)
Outline: (§1)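 Viability read-out: CellTiter-Glo luminescence after 72 h compound exposure at 37 °C/5% CO2. Cells plated at 1000/well, 4 h pre-incubation; 11-point titration. Bortezomib served as control.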

[3] = HPAF-II Cancer Cell Toxicity qHTS against the NCATS CANVASS Library (AID 1347346); note: series mostly up to about 38 µM; nearly all actives have a fitted effect of over 55% in size
Outline: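 First, HPAF-II cells are plated (1000 cells/well) and held 4 h at 37 degrees C. Next, compounds are pin-transferred as an 11-point series. After 72 h, CellTiter-Glo is added and luminescence measured.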

[4] = UWB1.289 Cancer Cell Toxicity qHTS against the NCATS CANVASS Library (AID 1347347); note: series mostly up to about 38 µM; nearly all actives have a fitted effect of over 60% in size
Outline: as §1

[5] = OV-SAHO Cancer Cell Toxicity qHTS against the NCATS CANVASS Library (AID 1347348); note: series mostly up to about 38 µM; nearly all actives have a fitted effect of over 55% in size
Outline: as §1

[6] = Panc-1005 Cancer Cell Toxicity qHTS against the NCATS CANVASS Library (AID 1347349); note: series mostly up to about 38 µM; nearly all actives have a fitted effect of over 60% in size
Outline: as §1

[7] = SW1088 Cancer Cell Toxicity qHTS against the NCATS CANVASS Library (AID 1347350); note: nearly all actives have a fitted effect of over 75% in size
Outline: as §1

[8] = U-118MG Cancer Cell Toxicity qHTS against the NCATS CANVASS Library (AID 1347351); note: series mostly up to about 38 µM
Outline: as §1

[9] = COV-362 Cancer Cell Toxicity qHTS against the NCATS CANVASS Library (AID 1347352); note: series mostly up to about 38 µM
Outline: (§2)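 First, 1000 cells go into each well and rest for 4 hours. Next, an 11-point dilution range is pinned in. Plates then incubate 72 hours before CellTiter-Glo addition and luminescence reading.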

[10] = A2780 Cisplatin Sensitive Ovarian Cancer Cell Toxicity qHTS against the NCATS CANVASS Library (AID 1347353); note: nearly all actives have a fitted effect of over 60% in size
Outline: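 Cells are plated at 750 per well and rest for 4 hours. Compounds are added across eleven concentrations, and incubated 72 hours before ATP is quantified by luminescence.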

[11] = UWB1.289-WTBRCA1 Cancer Cell Toxicity qHTS against the NCATS CANVASS Library (AID 1347354)
Outline: as §2

[12] = HEK-293 Cancer Cell Toxicity qHTS against the NCATS CANVASS Library (AID 1347355); note: series mostly up to about 46 µM; nearly all actives have a fitted effect of over 65% in size
Outline: as §2

[13] = HPAF-II 24hr Apoptosis Induction qHTS against the NCATS CANVASS Library (AID 1347356)
Outline: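 Cells seeded at 500 per well, then compounds pin-transferred in an 11-point concentration series. After 24 hours at 37 degrees C, Caspase-Glo 3/7 was added and luminescence measured following 15 min at room temperature.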

[14] = HEK293 18hr Apoptosis Induction qHTS against the NCATS CANVASS Library (AID 1347357)
Outline: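 Luminescent caspase-3/7 signal is measured in HEK293 cells exposed for 18 hours to an 11-point concentration series; doxorubicin serves as the plate control.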

[15] = HPAF-II 12hr Apoptosis Induction qHTS against the NCATS CANVASS Library (AID 1347358)
Outline: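 Cells plated at 500 per well are dosed with compound and incubated 12 hours at 37 degrees C. Caspase-Glo 3/7 reagent is added and, after 15 min at room temperature, luminescence proportional to caspase activity is measured.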

[16] = HEK293 24hr Apoptosis Induction qHTS against the NCATS CANVASS Library (AID 1347359)
Outline: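 HEK293 cells (500/well, DMEM + 10% FBS) were exposed to compounds in an 11-point series for 24 hours at 37 degrees C, then caspase-3/7 activity was read by Caspase-Glo DEVD luciferase luminescence after 15 min.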

[17] = HPAF-II 18hr Apoptosis Induction qHTS against the NCATS CANVASS Library (AID 1347360)
Outline: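 Apoptosis was scored as caspase-3/7 activity in HPAF-II pancreatic cancer cells treated 18 hours with an 11-point concentration series.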

[18] = HEK293 12hr Apoptosis Induction qHTS against the NCATS CANVASS Library (AID 1347361)
Outline: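 Apoptosis in HEK293 was scored as caspase-3/7 luminescence following 12 h treatment with a compound concentration series in qHTS format.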

[19] = system: NAD(P)H diaphorase (Clostridium kluyveri); test: Diaphorse counterscreen qHTS: Assay Interference Panel against the NCATS CANVASS Library (AID 1347362)
Outline: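 Clostridium kluyveri diaphorase in PBS with 0.01% Tween-20 was preincubated 15 min at room temperature in the dark with compounds (11-point series). Resorufin fluorescence (ex 525/20, em 598/25) was read 5 min after adding resazurin/NADH.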

[20] = target: Luciferin 4-monooxygenase (Photinus pyralis) (UniProt P08659); test: Firefly luciferase counterscreen qHTS: Assay Interference Panel against the NCATS CANVASS Library (AID 1347363); note: series mostly up to about 57 µM
Luciferin 4-monooxygenase (Photinus pyralis), sequence (P08659 whole entry, looked up): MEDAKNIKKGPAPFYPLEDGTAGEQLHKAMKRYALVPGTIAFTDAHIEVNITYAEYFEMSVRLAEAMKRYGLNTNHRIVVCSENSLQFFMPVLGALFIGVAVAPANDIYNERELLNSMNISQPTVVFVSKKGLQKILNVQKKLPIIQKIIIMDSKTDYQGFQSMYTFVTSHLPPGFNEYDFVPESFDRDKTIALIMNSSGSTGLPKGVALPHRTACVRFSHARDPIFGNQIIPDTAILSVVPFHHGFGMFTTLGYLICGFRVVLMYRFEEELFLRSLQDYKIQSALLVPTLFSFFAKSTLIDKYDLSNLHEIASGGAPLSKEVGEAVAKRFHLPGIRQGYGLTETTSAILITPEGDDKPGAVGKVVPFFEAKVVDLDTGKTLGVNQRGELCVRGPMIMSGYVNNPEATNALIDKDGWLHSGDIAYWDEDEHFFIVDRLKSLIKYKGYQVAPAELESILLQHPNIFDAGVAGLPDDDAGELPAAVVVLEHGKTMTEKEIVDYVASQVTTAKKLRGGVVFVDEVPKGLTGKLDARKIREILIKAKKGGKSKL
Outline: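 Purified P. pyralis luciferase was added to compounds (11-point series) preincubated 15 min at room temperature with substrate containing 0.013 mM D-luciferin and 0.013 mM ATP; luminescence was read after 5 min.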

[21] = KB-8-5-11 Cancer Cell Toxicity qHTS against the NCATS CANVASS Library (AID 1347364); note: series mostly up to about 46 µM; nearly all actives have a fitted effect of over 75% in size
Outline: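 Terse: KB-8-5-11, 500 cells/well, 72 hr, 37C/5% CO2, 11-pt titration, CellTiter-Glo readout; confirmatory runs ± 1uM tariquidar in medium.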

[22] = SDT Cancer Cell Toxicity qHTS against the NCATS CANVASS Library (AID 1347365);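 note: SDT canine glioma cells 500 per well in 1536 well plates; series mostly up to about 46 µM; nearly all actives have a fitted effect of over 60% in size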
Outline: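 Cytotoxicity is measured from cellular ATP: compounds in an 11-point concentration series are pinned onto SDT cells, incubated 72 hr at 37C, then CellTiterGlo is added and luminescence read.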

[23] = KB-3-1 Cancer Cell Toxicity qHTS against the NCATS CANVASS Library (AID 1347366); note: series mostly up to about 46 µM; nearly all actives have a fitted effect of over 75% in size
Outline: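 Seed KB-3-1 cells at 500/well in DMEM with 10% FBS, add compounds, incubate 72 hr at 37C and 5% CO2, then add CellTiter-Glo and read luminescence after 10 minutes.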

Measured: Potency

O=c1cc(-c2ccc(O)cc2)oc2c([C@@H]3OC(CO)[C@H](O)[C@@H](O)[C@H]3O)c(O)cc(O)c12 (stereo partly drawn)
active: [1] 17.5 µM
inactive: [2] | [3] | [4] | [5] | [6] | [7] | [8] | [9] | [10] | [11] | [12] | [13] | [14] | [15] | [16] | [17] | [18] | [19] | [20] | [21] | [22] | [23]
